BRCT PPI red: inhibitors of human BRCA1 BRCT-phosphoprotein interaction (red fluorophore); BRCT-phosphopeptide binding, red fluorescence polarization; Potency, µM (highest dose often 76.9 µM), without a hit: at the highest dose activity change, negative = inhibition, most hits filed as inhibitors; 0.03% of 75,000 active; AID 892; further: on the % scale 0 is the no-effect control and ±100 the full control effect
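Rhodamine-labelled pBACH1 10-mer (100 nM) bound to BRCT domain (100 nM) at pH 7.3; compounds incubated 12 min room temperature, polarization read. Free peptide defines full inhibition; unlabelled decapeptide titrated as control.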
TsaE inh: YjeE (TsaE) inhibition, E. coli; P0AF67; purified YjeE enzyme, qHTS inhibition assay; Potency, µM; 0.05% of 71,000 active
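Fluorescence polarization of a BODIPY Texas Red–ADP probe (2 uM) bound to purified YjeE (10 uM) was read after 15 min room-temperature incubation with compounds. Loss of polarization marks inhibitors; ADP serves as titrated control.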
TSHR ag: agonists of human thyroid stimulating hormone receptor | P16473 | HEK293-CNG-TSHR cells (CNG channel as cAMP sensor), membrane potential dye, cAMP | Potency, µM (series often up to 57.1 µM), for the others: top-dose activation, hits mostly activators | 0.48% of 73,000 active | AID 926; active means well fitted activation curve with a large enough effect in the main read-out, with a control signal flat, not every such curve was filed as active; inconclusive means small, poorly fitted or top-dose-only effect, or a change in a side signal; inactive means no such curve, though single readings can be large or run the other way; % of control where 0% means no effect;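 further: the control signal comes from parental cells without the receptor; potency means the concentration at half of the fitted maximal effect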
Target sequence (P16473 whole entry, looked up): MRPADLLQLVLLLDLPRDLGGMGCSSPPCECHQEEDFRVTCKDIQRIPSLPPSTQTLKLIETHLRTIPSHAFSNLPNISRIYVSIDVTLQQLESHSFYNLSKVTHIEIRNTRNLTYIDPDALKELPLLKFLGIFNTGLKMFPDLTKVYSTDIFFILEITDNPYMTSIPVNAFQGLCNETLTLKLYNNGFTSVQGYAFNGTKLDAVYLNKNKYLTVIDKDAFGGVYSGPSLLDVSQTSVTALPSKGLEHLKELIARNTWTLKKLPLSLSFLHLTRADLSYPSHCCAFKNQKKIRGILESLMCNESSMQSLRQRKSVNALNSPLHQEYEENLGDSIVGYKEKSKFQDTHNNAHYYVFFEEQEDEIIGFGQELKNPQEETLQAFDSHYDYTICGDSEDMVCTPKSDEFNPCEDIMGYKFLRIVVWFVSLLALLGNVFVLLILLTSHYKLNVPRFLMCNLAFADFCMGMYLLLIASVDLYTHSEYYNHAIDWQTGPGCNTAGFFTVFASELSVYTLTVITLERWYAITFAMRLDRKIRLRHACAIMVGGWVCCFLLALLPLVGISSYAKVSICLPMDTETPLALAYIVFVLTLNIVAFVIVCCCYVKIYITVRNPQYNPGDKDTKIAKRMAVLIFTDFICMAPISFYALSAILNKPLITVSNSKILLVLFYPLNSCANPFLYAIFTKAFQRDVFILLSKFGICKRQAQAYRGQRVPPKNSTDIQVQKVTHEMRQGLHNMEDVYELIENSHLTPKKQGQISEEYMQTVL
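HEK 293 cells stably expressing TSHR and a cAMP-gated CNG channel; parental CNG-only cells as counterscreen. Cells preloaded 60 min with membrane potential dye plus 100 uM RO 20-1724, then compound 30 min; fluorescence read at 590 nm.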
BRCT inh green: BRCA1 BRCT-phosphoprotein interaction inhibition | P38398 | BRCA1 BRCT-phosphopeptide binding, green fluorescence polarization | Potency, µM (doses to about 76.9 µM), for the others: top-dose activity change, negative = inhibition, most hits filed as inhibitors | 0.05% of 75,000 active;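 further: potency means the concentration at half of the fitted maximal effect; plate controls were peptide without protein for full effect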
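Compounds were incubated for 12 min at room temperature with a complex of 100 nM fluorescein-tagged pBACH1 decapeptide and 250 nM His-tagged BRCT protein. Buffer was phosphate pH 7.3 with EDTA, DTT and Tween 20. Disruption of binding lowers the polarization signal.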
HEK293 cAMP ctrl: raises cAMP in parental HEK293 cells, TSHR agonist counter-screen; parental HEK293 CNG cAMP sensor, membrane potential fluorescence; Potency, µM (series often up to 57.1 µM), for inactives: top-dose activation, hits mostly activators; 2.5% of 73,000 active; AID 938; further: potency means the concentration at half of the fitted maximal effect; % of control where 0% means no effect; nearly all actives have a fitted effect of over 55% in size
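Parental HEK 293 cells stably expressing a cAMP-gated CNG channel were loaded with membrane potential dye containing 100 uM RO 20-1724 for 60 min. Compound added for 30 min; depolarization read as fluorescence intensity at 590 nm.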
DNA Pol III inh: blocks replication by bacterial DNA polymerase III holoenzyme. Potency, µM (doses to about 57.1 µM), for the others: at the top dose activity change, negative = inhibition. reconstituted DNA polymerase III holoenzyme replication, biochemical. AID 603. 0.25% of 71,000 active; further: potency means the concentration at half of the fitted maximal effect; on the % scale 0 is the no-effect control and ±100 the full control effect
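Reconstituted *E. coli* holoenzyme (0.35 nM Pol III, 1 nM beta, 154 nM SSB, 2 nM primase) was preincubated with compound for 15 min at RT. Synthesis on 1.4 nM ssM13Gori ran 35 min, then was stopped with PicoGreen/EDTA and read as dsDNA fluorescence.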
* hit, by the source's call; [ ] = remark or other dose. Compounds with a hit are over-represented: about 3.2% of the library has one in this group of screens. Unless noted, the call rests on the fitted dose curve; in most records, active means well fitted curve in the direction sought with a large enough effect; inconclusive means small, poorly fitted or top-dose-only effect, or another doubt; inactive means no such curve, though single readings can be large; an effect the other way counts as inactive or inconclusive.

Screening O=C(Nc1ccc(N2CCOCC2)cc1)NC1CCCCC1 returned BRCT PPI red 2%, TSHR ag 17%, BRCT inh green 2% and HEK293 cAMP ctrl -11%.
`CCn1c(SCC(=O)Nc2nccs2)nnc1-c1cc2cccc(OC)c2o1` gave BRCT PPI red -2%, TsaE inh inactive, TSHR ag 3%, BRCT inh green -1%, HEK293 cAMP ctrl 13% and DNA Pol III inh -5%.
CCc1nc(SCC(=O)Nc2ccc3c(c2)OCCO3)c2oc3ccccc3c2n1 was read as BRCT PPI red 0%, TsaE inh inactive, BRCT inh green -3%, HEK293 cAMP ctrl 13% and DNA Pol III inh -3%.
`CCOC(=O)C1CCN(C(=O)Nc2ccc3nc(-c4ccco4)c(-c4ccco4)nc3c2)CC1` gave BRCT PPI red inconclusive, TsaE inh inactive, TSHR ag 0%, BRCT inh green -29%, HEK293 cAMP ctrl -3% and DNA Pol III inh 13µM*.
For COc1ccccc1NS(=O)(=O)c1cc(C(=O)O)ccc1F the results were BRCT PPI red 0%, TSHR ag 1%, BRCT inh green -2% and HEK293 cAMP ctrl 2%.
Screening Brc1cc2c(cc1Cn1c(-c3cncs3)nc3ccccc31)OCO2 returned BRCT PPI red -3%, TsaE inh inactive, TSHR ag inconclusive, BRCT inh green -4%, HEK293 cAMP ctrl 7.9µM* and DNA Pol III inh -3%.
For CCOC(=O)N1CCN(C(=O)c2ccccc2-c2ccccc2)CC1 the results were BRCT PPI red 0%, TsaE inh inactive, TSHR ag 21%, BRCT inh green 1%, HEK293 cAMP ctrl 19% and DNA Pol III inh -1%.
`COCCNC(=O)[C@H](C)[C@@H]1C[C@@]1(C)[C@@H](NC(=O)OCc1ccccc1)c1ccccc1` gave BRCT PPI red -1%, TsaE inh inactive, TSHR ag 3%, BRCT inh green -3%, HEK293 cAMP ctrl 5% and DNA Pol III inh -2%.
O=C(Nc1ccccc1)N1CCC2(CC1)CCN(C(=O)c1csnn1)CC2 was read as BRCT PPI red 1%, TsaE inh inactive, TSHR ag 4µM*, BRCT inh green -1%, HEK293 cAMP ctrl 28% and DNA Pol III inh 2%.
For O=C(Nc1cccc(C(=O)Nc2ccc(S(=O)(=O)O)c3cc(S(=O)(=O)O)cc(S(=O)(=O)O)c23)c1)Nc1cccc(C(=O)Nc2ccc(S(=O)(=O)O)c3cc(S(=O)(=O)O)cc(S(=O)(=O)O)c23)c1 the results were BRCT PPI red 8%, TsaE inh inactive, TSHR ag inconclusive, BRCT inh green 3%, HEK293 cAMP ctrl inconclusive and DNA Pol III inh 13µM*.
COC(=O)[C@@]1(Cc2ccc(OC)cc2)[C@H]2c3cc(C(=O)N(C)C)n(CCO)c3C[C@H]2CN1C(=O)c1ccccc1 was read as BRCT PPI red 1%, TsaE inh inactive, TSHR ag 18%, BRCT inh green -1%, HEK293 cAMP ctrl 3% and DNA Pol III inh 9%.
For COC(=O)[C@@]1(Cc2ccc(F)cc2)[C@H]2c3cc(C(=O)N(C)C)n(Cc4cccc5ccccc45)c3C[C@H]2CN1C(=O)c1ccccc1 the results were BRCT PPI red 1%, TsaE inh inactive, TSHR ag inconclusive, BRCT inh green -1%, HEK293 cAMP ctrl 16µM* and DNA Pol III inh 11%.
`O=C(Nc1ccc(N2CCOCC2)c(Cl)c1)C1CCCCC1` gave BRCT PPI red -1%, TsaE inh inactive, TSHR ag inconclusive, BRCT inh green -3%, HEK293 cAMP ctrl 25µM* and DNA Pol III inh 0%.
Cc1oc(-c2ccc(Cl)cc2)cc1-c1nn2c(-c3ccoc3C)nnc2s1 was read as BRCT PPI red -4%, TsaE inh inactive, TSHR ag inconclusive, BRCT inh green -2%, HEK293 cAMP ctrl 32µM* and DNA Pol III inh -23%.
For COc1ccc(-n2c(=O)c(C)nc3cnc(Oc4cccc(Cl)c4)nc32)cc1 the results were BRCT PPI red -1%, TsaE inh inactive, TSHR ag inconclusive, BRCT inh green 2%, HEK293 cAMP ctrl 16µM* and DNA Pol III inh -1%.
Screening CC1(C)O[C@@H]2C[C@H]3[C@H]4C[C@H](F)C5=CC(=O)C=C[C@@]5(C)[C@@H]4[C@H](O)C[C@]3(C)[C@]2(C(=O)CO)O1 returned BRCT PPI red 0%[34.4 µM], TsaE inh inactive, TSHR ag -5%[25.6 µM], BRCT inh green -3%[34.4 µM], HEK293 cAMP ctrl 0%[25.6 µM] and DNA Pol III inh -6%[25.6 µM].
For CCC(C)(C)NC(=O)C(c1cccs1)N(CC1CCCO1)C(=O)Cn1nnc2ccccc21 (configuration not stated) the results were BRCT PPI red 1%, TsaE inh inactive, TSHR ag inconclusive, BRCT inh green -1%, HEK293 cAMP ctrl inconclusive and DNA Pol III inh -5%.
Screening CCCCNc1cc(C)nc(NCc2ccccc2)n1 returned BRCT PPI red 0%, TsaE inh inactive, TSHR ag inconclusive, BRCT inh green 1%, HEK293 cAMP ctrl 6.3µM* and DNA Pol III inh 1%.
`COCCNC(=O)c1ccc(Cc2nc3ccccc3[nH]2)cc1` gave BRCT PPI red -2%, TSHR ag 0%, BRCT inh green -2% and HEK293 cAMP ctrl -15%.
CC(=O)NCC(=O)N[C@H](CCC(=O)O)C(=O)O was read as BRCT PPI red 1%, TsaE inh inactive, TSHR ag -1%, BRCT inh green -3%, HEK293 cAMP ctrl 3% and DNA Pol III inh -4%.
Screening O=C(c1csnn1)N1CCC2(CC1)CN(c1ccccn1)C2 returned BRCT PPI red -1%, TsaE inh inactive, TSHR ag 22%, BRCT inh green 1%, HEK293 cAMP ctrl 19% and DNA Pol III inh 3%.
`COC(=O)CCC(=O)Nc1ccc(NC(=O)CCC(=O)OC)cc1` gave BRCT PPI red -6%, TSHR ag -2%, BRCT inh green -3% and HEK293 cAMP ctrl 1%.
Screening O=C(NCC1CC1)[C@@H]1C[C@H]1[C@@H](NP(=O)(c1ccccc1)c1ccccc1)c1ccccc1 returned BRCT PPI red 0%, TsaE inh inactive, TSHR ag inconclusive, BRCT inh green -1%, HEK293 cAMP ctrl 13µM* and DNA Pol III inh -1%.
For COc1cccc(Oc2cn[nH]c2-c2ccc(OC)cc2O)c1 the results were BRCT PPI red 0%, TsaE inh inactive, TSHR ag inconclusive, BRCT inh green 0%, HEK293 cAMP ctrl inconclusive and DNA Pol III inh -5%.
`Cc1cc(C)nc(-n2nc(C)cc2NC(=O)CN2CCc3ccccc3C2)n1` gave BRCT PPI red 0%, TsaE inh inactive, TSHR ag inconclusive, BRCT inh green 1%, HEK293 cAMP ctrl 25µM* and DNA Pol III inh 2%.

Screens deposited in PubChem by National Center for Advancing Translational Sciences (NCATS).
